Laboratory results as given in PubChem BioAssay (NCI).
This is part of a sample that, as a whole, favours compounds with a hit. Of some 83,000 tested, about 20% had one in any assay.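 Percent growth is the endpoint: 0 to 100 indicates growth inhibition (40 means 60% inhibition), 0 means no net growth, and negative values indicate cell death.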 Values without a mark were called inactive. Calls of active or inactive are those of the source. Rule for the calls: active = growth percent below 10; inactive = the rest.

Tested on: A549/ATCC NSCLC
Assay: NCI-60 one-dose screen, 48 h (100 = growth as untreated, 0 = no growth, -100 = all killed)
Conditions: 10 µM unless noted

Compound	growth
COc1cccc(/C=C/C(=O)c2c(C)nc3ccccc3c2/C=C/c2ccc(C)cc2)c1OC	94.3%
COC1=C(OC)C(=O)C(OC)=C(OC)C1=O	90%
Cn1c(-c2c(N)n(Cc3ccc(C(F)(F)F)cc3)c3nc(C#N)c(C#N)nc23)nc2ccccc21	12%
COc1ccc(/C=N/C2=C(C#N)C(c3ccc(OC)cc3)c3ccc4ccccc4c3O2)cc1 (configuration not stated)	83.7%
O=[N+]([O-])c1ccc(C2CC(c3ccccc3)=Nc3ccccc3S2)cc1 (configuration not stated)	105%
COc1cccc(-c2nc3sccn3c2-c2ccnc(NCCNS(=O)(=O)c3cccc(F)c3)c2)c1	27.2%
Cc1ccc(NS(=O)(=O)c2ccc3c(c2)C2OCCC2C(c2ccc(C(=O)C(C)C)cc2)N3)cc1C (configuration not stated)	27.4%
C=C(C)[C@@H]1CC=C2c3sc(-c4ccc(C)cc4)nc3C[C@@H](C)[C@]2(C)C1	95.3%
COc1ccc(C2=Nc3c(N)ncnc3NC(c3ccc4c(c3)OCO4)C2)cc1 (configuration not stated)	89.3%
Cc1cccc(Cc2cnc(NC(=O)c3ccc4nnsc4c3)s2)c1	96.2%
CC(=O)n1c(-c2ccc(Cl)cc2)nc2c(c1=O)C(c1ccc(Cl)cc1)c1sc3c(Cl)cccc3c1O2 (configuration not stated)	-63.7% (active)
C[C@H](NC(=O)[C@@H]1CSSC[C@@H](NC(=O)c2nc3ccccc3cc2O)C(=O)NCC(=O)N1C)c1ccccc1	42.9%
COc1cc(/C=N/n2c(CN3CCOCC3)nc3ccccc3c2=O)cc(OC)c1OC	92.3%
COc1ccc2c(c1)O/C(=C\c1cccc(OCC(=O)Nc3nc(C)c(C)s3)c1)C2=O	12.4%
O=c1c2c3c(sc2n2c(-c4cc(-c5ccccc5)nn4-c4ccccc4)nnc2n1Cc1ccccc1)CCCC3	101%
Cc1ccc(Cl)cc1NC(=O)c1cc2ccccc2cc1O	13.9%
COc1ccc2[nH]c(O)c(/C=c3/cc4c(c(-c5ccc(F)c(OC)c5)n3)=Nc3ccccc3-4)c2c1	52.8%
Clc1cccc(Cl)c1C(Nc1nc2ccccc2s1)Nc1nc2ccccc2s1	106%
COC(=O)[C@H](CSC)N(C)C(=O)[C@@H]1CSSC[C@@H](NC(=O)c2nc3ccccc3cc2O)C(=O)NCC(=O)N1C	59.4%
N[C@@H](CCCCNCC(=O)O)C(=O)O	101%
CC/C=C1/C(=O)C=C[C@@H]1C/C=C\CCCC(=O)O	87.9%
CC(C)=C[C@@H]1c2c(c3ccccc3n(C)c2=O)O[C@H]2c3c(c4ccccc4n(C)c3=O)OC(C)(C)[C@@H]12	89.3%
N=C1CCC(=N)c2c1c(O)c1ccccc1c2O	95.2%
C(=N\Nc1ncc(-c2cc3cc4c(cc3o2)OCO4)s1)/c1ccco1	-10.1% (active)
Cc1ccc2[nH]c(=O)c3c(c2c1)OC(N)=C(C#N)C31c2cc(Br)ccc2-c2ccc(Br)cc21	53.9%

Tested on: 786-0 renal
Assay: as above
Conditions: 10 µM unless noted

Compound	growth
COC(=O)[C@]12CC[C@@H](C)[C@H](C)[C@@H]1C1=CC[C@@H]3[C@@]4(C)C(C=O)=C[C@@](C)(COC(=O)c5ccco5)C4=CC[C@@]3(C)[C@]1(C)CC2	-8.17% (active)
Nc1n[nH]c2cc(F)c([C@@H]3Nc4c(F)cc5[nH]ncc5c4[C@H]4C5CCC(C5)[C@@H]34)cc12 (some centres not stated)	29.2%
CC1(c2ccccc2)NC(=O)N(NC(=O)CSc2nc(-c3cccs3)nc3ccccc23)C1=O (configuration not stated)	94.1%
CC(C)C(=O)Nc1n[nH]c2cc(-c3cccc(NS(=O)(=O)C4CC4)c3)ccc12	89.2%
COc1c(CCC[P+](c2ccccc2)(c2ccccc2)c2ccccc2)cc2c(c1OC)OCO2	21.8%
CN(C)CC1=NC2SC=C(c3ccccc3)C2C(=O)N1CC#N (configuration not stated)	96.2%
Cc1cc(C)c2c(-c3nnc(N)s3)cc(=O)oc2c1	99.4%
C[C@]12CC[C@@H]3c4cc(OC(F)F)c(O)cc4CC[C@H]3[C@@H]1CC[C@@H]2OS(N)(=O)=O	56.4%
NC(=S)Nc1cccc(O)c1	100%
O=C(Nc1ccc(-n2cc(-c3ccncc3)c(-c3ccc(Cl)c(O)c3)n2)cc1)N1CCOCC1	101%
COc1ccc(-c2cc(-c3cc(OC)c(OC)c(OC)c3)c(C#N)c(N3CCOCC3)n2)cc1O	68.9%
COC(=O)CCC1=C(C)C2=NC1=CC1=NC(=CC3=NC(=Cc4[nH]c(/c(=C(/C)O)c4C)=C2)C(C(C)=O)=C3C)C(C)=C1CCC(=O)OC	105%
COc1cccc(/C=C/C(=O)c2c(C)nc3ccccc3c2/C=C/c2ccc(C)cc2)c1OC	74.5%
COC1=C(OC)C(=O)C(OC)=C(OC)C1=O	99.3%
Cn1c(-c2c(N)n(Cc3ccc(C(F)(F)F)cc3)c3nc(C#N)c(C#N)nc23)nc2ccccc21	3.33% (active)
COc1ccc(/C=N/C2=C(C#N)C(c3ccc(OC)cc3)c3ccc4ccccc4c3O2)cc1 (configuration not stated)	95.1%
O=[N+]([O-])c1ccc(C2CC(c3ccccc3)=Nc3ccccc3S2)cc1 (configuration not stated)	105%
COc1cccc(-c2nc3sccn3c2-c2ccnc(NCCNS(=O)(=O)c3cccc(F)c3)c2)c1	48.1%
Cc1ccc(NS(=O)(=O)c2ccc3c(c2)C2OCCC2C(c2ccc(C(=O)C(C)C)cc2)N3)cc1C (configuration not stated)	58.9%

Compound	growth
C=C(C)[C@@H]1CC=C2c3sc(-c4ccc(C)cc4)nc3C[C@@H](C)[C@]2(C)C1	109%
COc1ccc(C2=Nc3c(N)ncnc3NC(c3ccc4c(c3)OCO4)C2)cc1 (configuration not stated)	55.6%
Cc1cccc(Cc2cnc(NC(=O)c3ccc4nnsc4c3)s2)c1	96%
CC(=O)n1c(-c2ccc(Cl)cc2)nc2c(c1=O)C(c1ccc(Cl)cc1)c1sc3c(Cl)cccc3c1O2 (configuration not stated)	-50.1% (active)
C[C@H](NC(=O)[C@@H]1CSSC[C@@H](NC(=O)c2nc3ccccc3cc2O)C(=O)NCC(=O)N1C)c1ccccc1	-37.2% (active)
COc1cc(/C=N/n2c(CN3CCOCC3)nc3ccccc3c2=O)cc(OC)c1OC	100%
COc1ccc2c(c1)O/C(=C\c1cccc(OCC(=O)Nc3nc(C)c(C)s3)c1)C2=O	17.7%
O=c1c2c3c(sc2n2c(-c4cc(-c5ccccc5)nn4-c4ccccc4)nnc2n1Cc1ccccc1)CCCC3	95.9%
Cc1ccc(Cl)cc1NC(=O)c1cc2ccccc2cc1O	-6.83% (active)
COc1ccc2[nH]c(O)c(/C=c3/cc4c(c(-c5ccc(F)c(OC)c5)n3)=Nc3ccccc3-4)c2c1	-59% (active)
Clc1cccc(Cl)c1C(Nc1nc2ccccc2s1)Nc1nc2ccccc2s1	110%
COC(=O)[C@H](CSC)N(C)C(=O)[C@@H]1CSSC[C@@H](NC(=O)c2nc3ccccc3cc2O)C(=O)NCC(=O)N1C	111%
N[C@@H](CCCCNCC(=O)O)C(=O)O	97.2%
CC/C=C1/C(=O)C=C[C@@H]1C/C=C\CCCC(=O)O	102%
CC(C)=C[C@@H]1c2c(c3ccccc3n(C)c2=O)O[C@H]2c3c(c4ccccc4n(C)c3=O)OC(C)(C)[C@@H]12	93.5%
N=C1CCC(=N)c2c1c(O)c1ccccc1c2O	113%
C(=N\Nc1ncc(-c2cc3cc4c(cc3o2)OCO4)s1)/c1ccco1	1.77% (active)
Cc1ccc2[nH]c(=O)c3c(c2c1)OC(N)=C(C#N)C31c2cc(Br)ccc2-c2ccc(Br)cc21	46.4%
